# Screening results from PubChem.
# HEK cytotox = cytotoxic compounds in HEK 293 cells. actives 6.6% (n = 94,000). HEK 293 viability, ATP luminescence (CellTiter-Glo), 48-72 h. Potency, µM (top dose mostly 115 µM), inactives show top-dose activity change, negative = cytotoxicity, hits mostly inhibitors; also: nearly all actives have a fitted effect of over 60% in size
#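 HEK 293 cells at 250 cells/well were exposed to compounds by pintool transfer for 48 or 72 hr at 37 degree Celsius, 5% CO2. Viability was read as ATP-coupled luminescence with CellTiter-Glo after 10 min at room temperature.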
# Luciferase inh = Photinus pyralis luciferase inhibition; AID 1347043; purified P. pyralis luciferase, luminescence, biochemical; actives 2.5% (n = 76,000); Potency, µM (highest dose often 115 µM), hits mostly inhibitors; also: nearly all actives have a fitted effect of over 65% in size
#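 Luminescence read by CCD imaging after purified firefly luciferase (10nM final) was added to substrate buffer holding 10uM D-luciferin and 10uM ATP, pH 7.5, pre-dosed with compound.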
# NIH3T3 tox = cytotoxic compounds in NIH 3T3 cells | AID 1345082 | NIH 3T3 viability, CellTiter-Glo ATP luminescence, 48-72 h | actives 4.3% (n = 94,000) | Potency, µM (titrated, usually from 96.7 µM), without a hit: at the highest dose activity change, negative = cytotoxicity, hits mostly inhibitors; also: nearly all actives have a fitted effect of over 55% in size
#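 Cytotoxicity was measured by CellTiter-Glo ATP luminescence after 48 or 72 h compound exposure at 37 °C. Mouse NIH 3T3 fibroblasts were seeded at 400 cells/well and dosed by 23 nL pin transfer.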
# NPR1 antag = human Npr1 receptor antagonism; HEK293 hNpr1 GloSensor cGMP, ANP-stimulated luminescence; Potency, µM (highest dose often 46.3 µM), inactives show at the highest dose activity change, negative = inhibition, most hits filed as inhibitors; actives 1.6% (n = 76,000); calls by dose curve; also: nearly all actives have a fitted effect of over 60% in size
# Target sequence (P16066 whole entry, looked up): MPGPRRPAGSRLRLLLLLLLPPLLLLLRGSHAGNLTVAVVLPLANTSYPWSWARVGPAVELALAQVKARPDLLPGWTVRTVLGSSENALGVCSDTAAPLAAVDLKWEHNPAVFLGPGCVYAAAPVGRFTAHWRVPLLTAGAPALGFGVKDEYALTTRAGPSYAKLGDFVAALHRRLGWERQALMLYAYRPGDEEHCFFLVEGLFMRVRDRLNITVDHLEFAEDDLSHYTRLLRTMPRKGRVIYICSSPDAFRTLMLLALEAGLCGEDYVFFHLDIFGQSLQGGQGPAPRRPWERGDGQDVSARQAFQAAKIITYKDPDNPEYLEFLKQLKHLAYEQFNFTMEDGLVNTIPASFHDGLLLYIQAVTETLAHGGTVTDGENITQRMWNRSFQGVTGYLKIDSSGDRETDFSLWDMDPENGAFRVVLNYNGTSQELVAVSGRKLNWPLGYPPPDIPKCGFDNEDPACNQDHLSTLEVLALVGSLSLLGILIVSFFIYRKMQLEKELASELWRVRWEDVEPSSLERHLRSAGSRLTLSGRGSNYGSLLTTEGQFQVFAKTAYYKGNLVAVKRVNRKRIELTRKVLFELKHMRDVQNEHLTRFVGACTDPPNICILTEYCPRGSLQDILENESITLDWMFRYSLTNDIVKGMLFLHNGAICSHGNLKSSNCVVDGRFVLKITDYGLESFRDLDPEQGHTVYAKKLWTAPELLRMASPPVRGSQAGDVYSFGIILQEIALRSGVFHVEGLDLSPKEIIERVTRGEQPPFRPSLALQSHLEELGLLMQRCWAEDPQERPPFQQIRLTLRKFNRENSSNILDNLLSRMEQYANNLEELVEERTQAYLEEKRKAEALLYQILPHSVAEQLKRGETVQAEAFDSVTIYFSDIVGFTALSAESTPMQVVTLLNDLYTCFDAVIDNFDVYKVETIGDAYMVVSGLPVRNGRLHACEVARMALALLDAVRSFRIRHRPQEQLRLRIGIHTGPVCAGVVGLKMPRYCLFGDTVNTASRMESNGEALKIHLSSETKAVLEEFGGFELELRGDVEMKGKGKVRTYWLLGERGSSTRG
#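 HEK293 cells stably expressing human Npr1 and cGMP GloSensor pGS-40F, loaded 2 h with 2% GloSensor reagent, given compound 30 min at room temperature. Luminescence read before and 20 min after 0.1 nM hNppA.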
# GPT2 inh = inhibitors of human GPT2 alanine aminotransferase; Q8TD30; Recombinant GPT2, coupled pyruvate oxidase/HRP Amplex Red fluorescence; actives 0.25% (n = 100,000); AID 1671188; Potency, µM (top dose mostly 57.7 µM), without a hit: top-dose activity change, negative = inhibition, hits mostly inhibitors; also: nearly all actives have a fitted effect of over 60% in size
#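 GPT2 10ng/uL, a-KG 250uM, L-Ala 2mM, HEPES pH7.5 + 0.0001% Tween; 30 min RT. Then Amplex mix (PO/HRP/ThPP), 30 min RT dark, fluorescence. AOA 50uM used as positive control.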
# * marks the source's active call; other numbers are inactive results; i = inactive; ? = inconclusive; nt = no result shown; ! = a repeat was not active; [ ] = dose if it differs, or a comment. Shown are actives, neighbours in structure and some others; about 10% of the full set was active somewhere. Unless noted, calls follow the shape of the dose curve; as a rule, active = well fitted curve in the direction sought with a large enough effect; inconclusive = small, poorly fitted or top-dose-only effect, or another doubt; inactive = no such curve, though single readings can be large; an effect the other way counts as inactive or inconclusive. % is scaled to controls: 0 for no effect and ±100 for the full control effect; potency is read from the fitted curve at half-maximal effect.
SMILES,HEK cytotox,Luciferase inh,NIH3T3 tox,NPR1 antag,GPT2 inh
COc1ccc(-c2cc(C(=O)NCCc3ccccc3F)c3cnn(C)c3n2)cc1,32µM*,nt,?,nt,?
Cc1ccc(C(=O)NC2CCCN(Cc3cccc(-c4ccc(C)c(Cl)c4)c3)C2)cc1 (configuration not stated),i,nt,0%,nt,-9%
Cc1ccc(C(=O)N2CCN(Cc3ccccc3-c3ccc(C)c(Cl)c3)CC2)cc1,40µM*,nt,?,nt,4%
O=C(c1ccc(Cl)cc1)N1CCNc2cnc(Nc3cccc(C(F)(F)F)c3)nc2C1,32µM*,i,22µM*,?,-12%
CC(C)(O)CCc1ccc(C(=O)NCc2noc(-c3ccco3)n2)cc1,1%,i,-6%,4%,i
Cc1ccc(-c2cc3c(=O)n(CCNC(=O)c4ccccc4F)ccn3n2)cc1C,?,2µM*,-21%,5%,i
COc1ccc(CN2CCNc3cc(-c4ccccc4)ncc3C2)cc1O,89µM*,i,?,-16%[70.6 µM],-16%[88.5 µM]
O=C(C1CN(c2ccc(Cl)cc2)C(=O)N1)N1CCN(Cc2ccccc2)CC1 (configuration not stated),25µM*,i,?,0%,?
O=C1c2cnc(-c3cccc(O)c3)nc2OCCN1c1cccc(C(F)(F)F)c1,?,i,?,-23%[70.6 µM],?
O=c1c2nc(-c3ccccc3)ccc2ncn1-c1ccc(F)cc1F,?,i,28µM*,7%[70.6 µM],?
Cc1ccc(NC(=O)Cn2ccn3nc4c(c3c2=O)CCCC4)cc1Cl,-14%,i,-24%,-8%,i
O=C(NC1CCCC1)N1CCN(C(=O)c2nc3cccnc3n(C3CCCC3)c2=O)CC1,-5%,nt,?,nt,1%
Cc1nc(-c2ccccc2)n(Cc2ccccc2Cl)c(=O)c1CCO,?,i,45µM*,-7%,2%
COc1cccc(-c2cc(C(=O)Nc3ccc(F)cc3)c3cnn(C)c3n2)c1,?,nt,-13%,nt,nt
COCc1ccc(CN2CCC(Oc3ccc(C(=O)NC4CCCC4)cc3Cl)CC2)o1,35µM*,i,?,-17%,1%
COC1CCN(C(=O)c2coc(COc3ccc(F)cc3Cl)n2)CC1,-2%,i,?,4%,i
COCCCNC(=O)c1ccc2nc(-c3ccncc3)oc2c1,-1%[172 µM],nt,-7%[138 µM],nt,-5%[88.5 µM]
CC(C)CN(C1CCN(C)CC1)C1CN(C(=O)c2cccs2)C1,-23%,nt,-26%,nt,i
COc1ccc(-c2ccccc2C(=O)N2CCC(NC(=O)c3ccc(F)cc3)CC2)nn1,i,nt,-10%,nt,nt
COc1ccc2nc(C[C@@H]3C[C@@H](C(C)C)[C@H](CN)C=C3C)[nH]c2c1,?,i,71µM*,1%[70.6 µM],i
Cc1ccccc1C(=O)NC1CCN(c2ccc3nnc(C)n3n2)C1 (configuration not stated),-11%[172 µM],nt,-21%[138 µM],nt,nt
COc1cccc(CC(=O)N2CCCN(c3cc(-c4ccccc4)[nH]n3)CC2)c1,35µM*,i,?,-18%,?
Cc1ccc(-c2noc(-c3nc(-c4cccnc4)no3)n2)cc1,-1%,i,-6%,0%,-11%
COc1ccc(-c2cn3cc(C(=O)NCCCc4ccccc4)nc3s2)cc1,?,nt,?,nt,4%
